Rows were chosen to be rich in hits. Some 1.3% of all compounds tested hit in one or more screens of this group.
SARS 3CLpro inh-1: SARS-CoV 3CLpro protease inhibitors, primary screen, biochemical, quenched FRET; hit rate 0.14% among 290,000; Replicase polyprotein 1ab (Severe acute respiratory syndrome coronavirus), P0C6X7; inhibition, % at 6 µM; recombinant SARS-CoV 3CLpro, quenched FRET peptide cleavage; in the data active = inhibition above about 12%
SSB-PriA inh: inhibitors of Klebsiella pneumoniae PriA binding to SSB C-terminal tail, primary screen, biochemical, AlphaScreen | PriA–SSB C-terminal tail interaction (Klebsiella pneumoniae) | AlphaScreen SSBct-PriA binding, biotinylated peptide | inhibition, % at 33 µM | hit rate 0.6% among 430,000 | AID 1272365, 2023; in the data active = inhibition mostly above about 37%, no sharp cut-off; inactive = mostly below about 20%;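 also: plate controls were negative control peptide for no effect and reference peptide for full effect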
DUSP3 inh: VHR1 phosphatase inhibitors, primary screen, biochemical, absorbance, uHTS. hit rate 0.52% among 290,000. inhibition, % at 13.3 µM. recombinant VHR phosphatase, pNPP absorbance. Dual specificity protein phosphatase 3 (Homo sapiens), P51452; in the data active = inhibition above about 50%
TcdB inh: TcdB glycohydrolase inhibitors, primary screen, biochemical, single point, plate reader; inhibition, % at 9.99 µM; hit rate 0.24% among 350,000; AID 652162, 2013; TcdB glycohydrolase enzymatic assay; Toxin B (Clostridioides difficile), P18177; in the data active = inhibition above about 10%
CCHF vOTU inh: CCHFV vOTU protease inhibitors, primary screen, biochemical, Pep-AMC substrate, fluorescence; hit rate 0.55% among 370,000; inhibition, % at 11.5 µM; Crimean-Congo hemorrhagic fever virus L polyprotein viral ovarian tumor (vOTU) protease …; in the data active = inhibition above about 30%; also: 0% = vehicle wells with enzyme and 100% = no enzyme wells
Vc quorum ag: inducers of Vibrio cholerae quorum light production without autoinducers, primary screen, BH1578 luxS cqsA deficient, single point | activation, % at 18.7 µM | V. cholerae BH1578 lux reporter, luminescence, 6 h | hit rate 0.16% among 350,000; in the data active = activation mostly above about 9.7%, no sharp cut-off
SARS 3CLpro inh-2: confirmation of SARS coronavirus 3C-like protease inhibitors, retest, confirmation, biochemical | shares compounds with SARS 3CLpro inh-1 | AID 1879, 2009 | hit rate 36% among 380 | QFRET protease activity assay, 3CLpro | inhibition, % at 6 µM; in the data active = inhibition above about 13%
Starred values were filed as active, the others as inactive; i = inactive; . = no result shown.

SMILES	SARS 3CLpro inh-1	SSB-PriA inh	DUSP3 inh	TcdB inh	CCHF vOTU inh	Vc quorum ag	SARS 3CLpro inh-2
Cc1ccc(NC(=O)CCC(=O)NNC(=O)C(c2ccccc2)c2ccccc2)c(C)c1	14.0*	-19.0	16.8	.	-8.0	i	-0.2
Cc1cc(N2CCC(C(=O)NC3CC3)CC2)nc(-c2ccccc2)n1	-6.9	-23.5	12.8	.	7.2	-7.7	.
CCOC(=O)c1c(S(=O)(=O)N2CCN(C(=O)c3ccco3)CC2)n[nH]c1CC	.	-10.0	.	.	.	.	.
COc1ccc(NC(=O)Nc2ccccc2OC)cc1	3.6	-3.5	21.8	.	0.5	i	.
CC(C)(C)C(=O)NC(=S)Nc1sc2c(c1C#N)CCCCC2	33.6*	-1.2	10.2	.	-16.3	-0.2	2.9
CCOC(=O)Cc1csc(NC(=O)c2ccc(N3CCCCC3)nn2)n1	.	-10.0	.	.	.	.	.
CCc1c(C)sc(NC(=O)Cc2ccccc2OC)c1C(=O)N1CCOCC1	12.8*	0.1	-13.5	2.3	-8.3	0.6	-0.1
COCCNC(=O)C(c1cccc(OC)c1)N(Cc1cccs1)C(=O)Cn1nnc2ccccc21 (stereo unspecified)	31.6*	-13.7	22.5	.	8.7	i	34.6*
Cc1ccccc1-c1cc2c(=O)n(Cc3nc(-c4cccc(C(F)(F)F)c4)no3)ccn2n1	.	-28.0	.	.	.	.	.
N#CCC(=O)N/N=C/c1c(-c2ccccc2)n(-c2ccccc2)c2ccccc12	21.7*	.	21.1	-0.1	16.6	-0.5	23.2*
COC(=O)N1CCC(CNC(=O)Cc2ccccc2Cl)CC1	.	-9.0	.	.	.	.	.
O=C1C[C@H](c2noc(-c3ccncc3)n2)CN1c1ccccc1	.	4.0	.	.	.	.	.
CCN1C(=O)C(=Cc2ccc(C)s2)C(=O)N(CC)C1=S	2.4	-2.3	-8.5	-0.1	-5.8	-0.6	.
O=S(=O)(Nc1cc(F)ccc1F)c1cccc2nonc12	12.9*	-12.4	27.9	1.3	-1.0	0.3	-5.6
COc1ccccc1NC(=O)NCCn1ccnc1-c1cnccn1	.	39.3	.	.	.	.	.
Cc1ccc(C(=O)c2c3ccccc3[n+]([O-])n2CCC(N)=O)cc1	33.2*	-5.9	29.1	-0.1	-0.1	i	35.8*
COc1ccc(C(=O)CSc2nc(N)c(NC(=O)c3ccc(F)c(F)c3)c(=O)[nH]2)cc1	.	-6.0	.	.	.	.	.
COc1ccc(N(Cc2cc3ccccc3[nH]c2=O)S(=O)(=O)c2ccc(OC)cc2)cc1	15.8*	-6.0	-6.0	1.4	4.9	i	5.6
C/C(=N\N=C(/N)SC1CC(=O)N(c2ccc(Cl)cc2)C1=O)c1cccs1 (stereo unspecified)	12.8*	.	6.5	.	13.3	-2.8	9.1
CN(C)CCOCCOc1ccc(Cl)cc1Br	0.8	-3.2	-15.3	2.0	0.9	15.3	.
Cc1cc(C)c(C)c(S(=O)(=O)N2CCN(C(=O)c3cc(=O)[nH]c4ccccc34)CC2)c1C	55.1*	10.6	22.4	.	-18.6	-0.2	53.2*
COc1ccccc1NC(=O)C1CN(C(=O)c2c[nH]c3ccccc23)C1	.	-13.0	.	.	.	.	.
O=C1C(=O)N(CCCn2ccnc2)C(c2cccnc2)C1=C(O)c1ccc2c(c1)OCCO2 (stereo unspecified)	.	1.0	.	.	.	.	.
O=C(Nc1nc(-c2ccccn2)cs1)c1cc(S(=O)(=O)N2CCOCC2)ccc1F	.	83.0*	.	1.5	1.1	i	.
COc1cc(S(=O)(=O)N2CCCC(C)C2)c(C)cc1Br (stereo unspecified)	.	-56.0	.	.	.	.	.
CCOC(=O)c1c(S(=O)(=O)NCCCc2ccco2)c(C)n(C)c1C	-1.1	-3.8	51.3*	-0.8	11.5	2.9	.

Compound activity from PubChem.
